# In all, about 33,000 sequences were measured (“e-score”: median about -0.053, highest 2% from about 0.38 on). Shown is part of a subset that was picked to be rich in the highest values.
# Target: T1, SIX1 homeodomain (reference allele) (human, UniProt Q15475 108-198)
# T1 sequence: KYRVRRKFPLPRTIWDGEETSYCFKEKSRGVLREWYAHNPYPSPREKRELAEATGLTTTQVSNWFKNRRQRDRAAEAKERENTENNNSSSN
# Experiment: universal protein binding microarray; Universal all-10-mer PBM (8x60K, AMADID 030236), 300 nM GST-tagged protein, Alexa Fluor 488 anti-GST; buffer, salt, pH and temperature not stated (as in Berger); high values mean tight binding
# Settings: protein: ivt; tags: N-terminal GST; dsDNA, one strand shown
# Outline: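 Binding was expressed as 8-mer E-scores calculated with the Universal PBM Analysis Suite. The GST-tagged homeodomains, made by in vitro transcription/translation, were applied in duplicate at 300 nM final concentration to universal 'all 10-mer' protein binding microarrays (8×60K format).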
row,Sequence,binding signal
1,ATCCTTCG,0.228 ± 0.0545 E-score
2,GAGAGATC,0.286 ± 0.00645 E-score
3,GCGATAGC,0.165 ± 0.0972 E-score
4,ATACGAAA,0.226 ± 0.0116 E-score
5,CGTATCCA,0.403 ± 0.0252 E-score
6,CCCCTATC,0.405 ± 0.0204 E-score
7,AGGATCAA,0.352 ± 0.036 E-score
8,CCATATCG,0.4544 ± 0.00281 E-score
9,ACACGATA,0.384 ± 0.0253 E-score
10,ATGGGGTA,0.163 ± 0.0446 E-score
11,CATGTATC,0.403 ± 0.00743 E-score
12,GGCAGATA,0.216 ± 0.0469 E-score
13,ACCGATCC,0.382 ± 0.0237 E-score
14,CAGCTATA,0.172 ± 0.0266 E-score
15,CATAATAC,0.34 ± 0.0222 E-score
16,ATAGATAT,0.389 ± 0.0559 E-score
17,ACTGGGAT,0.239 ± 0.0081 E-score
18,CACGATAG,0.245 ± 0.0038 E-score
19,CCCGTCTA,0.159 ± 0.00699 E-score
20,AATGGGAT,0.213 ± 0.0227 E-score
21,CATATTAG,0.191 ± 0.0531 E-score
22,GTGTATGA,0.17 ± 0.0805 E-score
23,ATACTGGA,0.325 ± 0.00489 E-score
24,AATGATCT,0.369 ± 0.0567 E-score
25,ATTAAACC,0.174 ± 0.0609 E-score

row,Sequence,binding signal
1,AAAATACC,0.181 ± 0.0716 E-score
2,AAGATGAT,0.156 ± 0.09 E-score
3,CAGATCTG,0.216 ± 0.124 E-score
4,ATACTTGC,0.215 ± 0.0473 E-score
5,CGTGTCAG,0.202 ± 0.0504 E-score
6,ATCAAATA,0.239 ± 0.0859 E-score
7,AATACCCA,0.2902 ± 0.00209 E-score
8,ATACGTAT,0.421 ± 0.00632 E-score
9,GCATATCC,0.391 ± 0.00731 E-score
10,CCGTCTCA,0.268 ± 0.0487 E-score
11,CCGAATCC,0.163 ± 0.0406 E-score
12,GCGGGATA,0.3486 ± 0.00158 E-score
13,GGGGATAC,0.44 ± 0.0287 E-score
14,GATTATCC,0.329 ± 0.00414 E-score
15,CTAGATAC,0.349 ± 0.00583 E-score
16,GATCCCGA,0.377 ± 0.0296 E-score
17,AGTCGATA,0.257 ± 0.0323 E-score
18,GAGGTATC,0.4767 ± 0.00464 E-score
19,ATATGTGC,0.241 ± 0.0491 E-score
20,ATGCCAGG,0.161 ± 0.00747 E-score
21,GCATCTCA,0.186 ± 0.00338 E-score
22,GCGGATGA,0.171 ± 0.0144 E-score
23,ATCATTGA,0.2801 ± 0.000297 E-score
24,GACGTCTC,0.163 ± 0.0364 E-score
25,ATCCGGTA,0.318 ± 0.0245 E-score

row,Sequence,binding signal
1,GATATCGC,0.468 ± 0.0155 E-score
2,ATTATAGC,0.176 ± 0.0442 E-score
3,CAGGGCGA,0.216 ± 0.0603 E-score
4,ATACCTGC,0.342 ± 0.0303 E-score
5,GGGTATCA,0.4971 ± 0.0012 E-score
6,ACCATAGA,0.197 ± 0.0646 E-score
7,ATCCGGAG,0.299 ± 0.0152 E-score
8,GTATCTGA,0.355 ± 0.00568 E-score
9,AACTGGAT,0.172 ± 0.0594 E-score
10,TAATATAA,0.257 ± 0.0514 E-score
11,GCGTATAC,0.295 ± 0.011 E-score
12,AGTATAAG,0.161 ± 0.0893 E-score
13,TATCGGAA,0.368 ± 0.0234 E-score
14,GATATCAC,0.476 ± 0.018 E-score
15,ATATATCG,0.372 ± 0.0566 E-score
16,AGTATGAT,0.2824 ± 0.000431 E-score
17,AATACACC,0.336 ± 0.00415 E-score
18,ATCAGGGC,0.178 ± 0.0395 E-score
19,ACGATCTC,0.189 ± 0.0362 E-score
20,AGGAATCC,0.197 ± 0.00841 E-score
21,CGCCGATC,0.258 ± 0.0126 E-score
22,ATCCGGGG,0.418 ± 0.0155 E-score
23,GATCCGAA,0.357 ± 0.0457 E-score
24,ATTTATAC,0.22 ± 0.116 E-score
25,GATCGGGA,0.314 ± 0.0357 E-score

row,Sequence,binding signal
1,AACGATCC,0.333 ± 0.0104 E-score
2,GAGAGATA,0.323 ± 0.0528 E-score
3,TAATAATA,0.225 ± 0.0789 E-score
4,ATTGAGAC,0.212 ± 0.0411 E-score
5,CTTGATCA,0.218 ± 0.037 E-score
6,GTCCGATA,0.331 ± 0.0437 E-score
7,ACCGCGCG,0.175 ± 0.0242 E-score
8,CCGACCCA,0.155 ± 0.0833 E-score
9,ATACCAGA,0.299 ± 0.0031 E-score
10,ATATGCCC,0.339 ± 0.0543 E-score
11,GGATCACC,0.438 ± 0.0243 E-score
12,AATATCAT,0.381 ± 0.0478 E-score
13,ACTACTCG,0.163 ± 0.00508 E-score
14,AAGCGATA,0.376 ± 0.0611 E-score
15,ATAGCTAT,0.27 ± 0.0878 E-score
16,ATCTCAGG,0.164 ± 0.0156 E-score
17,AGGGATAG,0.27 ± 0.0085 E-score
18,CGGGATAG,0.268 ± 0.0112 E-score
19,GGAGGATA,0.387 ± 0.0115 E-score
20,AGTGGGAT,0.333 ± 0.0228 E-score
21,CATACGGA,0.178 ± 0.0693 E-score
22,AGTCGGAT,0.296 ± 0.0281 E-score
23,ATAACATC,0.165 ± 0.0558 E-score
24,TCACACCA,0.195 ± 0.0562 E-score
25,AATGAGCC,0.158 ± 0.0559 E-score

row,Sequence,binding signal
1,GATCAGAC,0.249 ± 0.0505 E-score
2,ATACCTCA,0.352 ± 0.0542 E-score
3,TGATCCAA,0.324 ± 0.0147 E-score
4,CGAAGATA,0.325 ± 0.0496 E-score
5,CTAGTGTA,0.189 ± 0.0116 E-score
6,CTATTATC,0.189 ± 0.0626 E-score
7,ACATGATA,0.426 ± 0.0281 E-score
8,ATATTACC,0.259 ± 0.0572 E-score
9,AATCCGCA,0.204 ± 0.0414 E-score
10,CGATATGA,0.311 ± 0.0729 E-score
11,TATCCTGA,0.382 ± 0.0186 E-score
12,ACGTCTCA,0.322 ± 0.0324 E-score
13,GAGCGATA,0.344 ± 0.042 E-score
14,CCCGACAC,0.19 ± 0.0993 E-score
15,ATCGGAAA,0.159 ± 0.00362 E-score
16,ATTGTATA,0.308 ± 0.00631 E-score
17,ATCAGGGG,0.307 ± 0.019 E-score
18,ATACTGAG,0.286 ± 0.0205 E-score
19,CGGTATCC,0.451 ± 0.0218 E-score
20,ATAACCCC,0.251 ± 0.0341 E-score
21,AAGTATCG,0.369 ± 0.0877 E-score
22,ACCATATC,0.418 ± 0.00875 E-score
23,CTATCGAG,0.157 ± 0.0365 E-score
24,TATCGAAA,0.345 ± 0.0543 E-score
25,GACGGATA,0.35 ± 0.0364 E-score

row,Sequence,binding signal
1,GGTCATGA,0.169 ± 0.033 E-score
2,CCGATAGC,0.329 ± 0.00875 E-score
3,CTACACCA,0.312 ± 0.0106 E-score
4,GATAGATA,0.364 ± 0.0331 E-score
5,GACGGATC,0.358 ± 0.041 E-score
6,AGATCCCT,0.292 ± 0.00813 E-score
7,GATAGTTA,0.153 ± 0.035 E-score
8,CCCGATAC,0.438 ± 0.0253 E-score
9,AGATCAAG,0.232 ± 0.0888 E-score
10,GGATCGCC,0.342 ± 0.0494 E-score
11,GGGATCGA,0.385 ± 0.0533 E-score
12,CCAGATCA,0.39 ± 0.0106 E-score
13,GTATCTTA,0.312 ± 0.0466 E-score
14,AGGATCTC,0.292 ± 0.0258 E-score
15,ACTATATA,0.247 ± 0.0141 E-score
16,ATCACCGC,0.191 ± 0.00595 E-score
17,GTATTATA,0.377 ± 0.042 E-score
18,ATATCGGC,0.394 ± 0.011 E-score
19,GATCAAAA,0.234 ± 0.0678 E-score
20,AGTATCAA,0.444 ± 0.0435 E-score
21,AACACCAT,0.173 ± 0.0172 E-score
22,ATTTATCC,0.198 ± 0.0661 E-score
23,ATACCGAG,0.304 ± 0.0181 E-score
24,ATACGGGC,0.278 ± 0.0276 E-score
25,TATCCTCA,0.37 ± 0.037 E-score

row,Sequence,binding signal
1,GTATTGAA,0.213 ± 0.0401 E-score
2,ACACCGGC,0.28 ± 0.0468 E-score
3,AAGGTGAT,0.1945 ± 0.00188 E-score
4,GGGATGAA,0.191 ± 0.0459 E-score
5,CCGGCTAA,0.178 ± 0.0089 E-score
6,GTATATAC,0.316 ± 0.0323 E-score
7,AAGTGATA,0.397 ± 0.0754 E-score
8,CAGGACAC,0.187 ± 0.0771 E-score
9,GATAGGCC,0.209 ± 0.0213 E-score
10,CTAGTATA,0.242 ± 0.0487 E-score
11,CCTATATC,0.352 ± 0.0286 E-score
12,CATATACC,0.282 ± 0.0234 E-score
13,CACTATCA,0.276 ± 0.0303 E-score
14,ATCCATTC,0.287 ± 0.0196 E-score
15,AGGGTGTA,0.313 ± 0.048 E-score
16,GTATCTCA,0.392 ± 0.0267 E-score
17,ATCCCCGC,0.326 ± 0.0778 E-score
18,GGATACTA,0.371 ± 0.0235 E-score
19,CCGGAATA,0.162 ± 0.00262 E-score
20,ACGGTGTC,0.437 ± 0.0187 E-score
21,AGAATGAT,0.216 ± 0.0443 E-score
22,CGTATCGA,0.3978 ± 0.00377 E-score
23,CGCGTATA,0.232 ± 0.0592 E-score
24,CCTGATCG,0.197 ± 0.0659 E-score

# From PMC10668032, “Altered binding affinity of SIX1-Q177R correlates with enhanced WNT5A and WNT pathway effector expression in Wilms tumor”
